The source of these data is PubChem BioAssay (EPA / NIEHS).

The structures appear in SMILES notation. Where “and” joins values, the source holds several entries; their conditions need not be identical. Identical values can stand only once. Records with an inconclusive call do not appear. More than one record can exist for a structure, and the calls need not agree. Calls of active or inactive are those of the source. How the source made its calls: active means hit-call score of the fitted dose curve at least 0.9, where 1 is the maximum; inconclusive means response in the unintended direction; inactive means score below 0.9.

Sequence of Cellular tumor antigen p53 (Homo sapiens) (P04637 whole entry, looked up, the tested form may be a part): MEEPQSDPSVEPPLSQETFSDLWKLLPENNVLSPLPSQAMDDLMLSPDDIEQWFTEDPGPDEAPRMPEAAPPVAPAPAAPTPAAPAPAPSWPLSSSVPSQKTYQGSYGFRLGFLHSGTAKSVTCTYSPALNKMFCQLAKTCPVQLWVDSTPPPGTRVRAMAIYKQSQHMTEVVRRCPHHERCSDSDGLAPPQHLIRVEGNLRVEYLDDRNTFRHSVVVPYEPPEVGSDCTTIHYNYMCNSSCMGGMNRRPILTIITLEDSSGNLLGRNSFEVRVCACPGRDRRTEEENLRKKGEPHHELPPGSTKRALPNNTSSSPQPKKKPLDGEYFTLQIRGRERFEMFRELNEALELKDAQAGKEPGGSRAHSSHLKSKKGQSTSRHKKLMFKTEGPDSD

This assay concerns the target Cellular tumor antigen p53 (Homo sapiens) (UniProt P04637). Nature of the assay: TOX21_p53_BLA_p4_ratio: Tox21 HCT-116 p53 Agonism Beta-lactamase Assay, Ratio, Phase 4 (AID 2283601). From the text: TOX21_p53_BLA_p4 is a cell-based, single-readout assay that uses HCT116, a human intestinal cell line, […] in a 1536-well plate.TOX21_p53_BLA_p4_ratio is an assay readout measuring reporter gene via receptor activity and designed using inducible reporter (beta lactamase induction) detected with GAL4 b-lactamase reporter gene. The signal is derived from the ratio of cleaved (ch2) to uncleaved (ch1)reporter gene substrate used as the measure of target activity.Data from the assay component TOX21_p53_BLA_p4_ratio was analyzed into 1 assay endpoint. This assay endpoint, TOX21_p53_BLA_p4_ratio, was analyzed in the positive analysis fitting direction relative to DMSO as the negative control and baseline of activity. Using a type of inducible reporter, gain-of-signal activity can be used to understand changes in the reporter gene as they relate to the gene TP53. Furthermore, this assay endpoint can be referred to as a primary readout, because this assay has produced multiple assay endpoints where this ratio serves a reporter gene function to understand target activity. To generalize the intended target to other relatable targets, this assay endpoint is annotated to the DNA binding intended target family, where the subfamily is tumor suppressor.
Thawing Method: Place 14 mL of pre-warmed thaw medium into a 15 mL of conical tub. Remove the vial of cells to be thawed from liquid nitrogen and thaw rapidly by placing at 37C in a water bath with gentle agitation for 1-2 minutes. Decontaminate the vial by wiping with 70% ethanol before opening in a biological safety cabinet. Transfer the vial contents drop-wise into 14 mL of thaw medium in a sterile 15-mL conical tub. Centrifuge cells at 900 rpm for 4 minutes and resuspend in thaw medium. Transfer contents to the T75 tissue culture flask containing Thaw Medium and place flask in a humidified 37C/5% CO2 incubator. Switch to growth medium at first passage.Propagation Method: Aspirate medium, rinse once in DPBS, add 0.25% Trypsin/EDTA and swirl to coat the cell evenly. Add an equal volume of Growth Medium to inactivate Trypsin after 2-3 minutes incubation at 37C. Centrifuge cells at 900 rpm for 4 minutes and resuspend in growth medium. Cell should be passage or fed at least twice a week.Assay Protocol: Harvest cells from culture in growth medium and resuspend in assay medium. 2.2 Dispense 4000 cells/5 uL/well into 1536-well black/clear bottom plates using a Multidrop dispenser. After the cells were incubated at 37C for 5 hours, 23 nL of compounds dissolved in DMSO were transferred to the assay plate by a PinTool resulting in a 217-fold dilution. Incubate the plates for 16 hours at 37C, 5% CO2. Add 1 uL of 6X LiveBLAzer FRET B/G (CCF4-AM) Substrate Mixture to each well using a BioRAPTR dispenser and incubate the plates at room temperature for 2 hours. Measure fluorescence intensity at 460 and 530 nm emission and 405 nm excitation by an Envision detector. Data is expressed as the ratio of 460nm/530nm emissions. Add 4 uL of Cell-titer Glo to each well using BioRAPTR and incubate the plates at room temperature for 2 hours. Measure fluorescence intensity by a VewLux plate reader.
By AC50 is commonly meant the concentration at which the activity in the assay is half-maximal. For `C[C@]12CC[C@H]3[C@@H](CC[C@@]45O[C@@H]4C(O)=C(C#N)C[C@]35C)[C@@H]1CC[C@@H]2O`, the result was inactive and the AC50 was 65.8 µM (active).
Turning to `c1ccc2cc3c(cc2c1)-c1cccc2cccc-3c12`, the AC50 was 1.98 µM (active).
As for `Nc1ccncc1`, the result was inactive.
On the same count and under the same terms, as for `CC(C)(Cl)Cl`, the entry is “inactive”; as for `Cc1cccc(Cc2cnc[nH]2)c1C`, “inactive”; as for `CCCC(C)(COC(N)=O)COC(=O)NC1CC1` (stereo not given), “inactive”.
Turning to `COc1ccc(OC)c([C@@H](O)[C@H](C)N)c1`, the outcome was inactive.
As for `c1ccc(OCC2CO2)cc1` (stereo not given), the result was inactive.
In the case of `OCC(Br)CBr` (stereo not given), the result was inactive.
In the case of `COc1cc(CC(C)N)cc(OC)c1OC` (stereo not given), the outcome was inactive.
As for `C=C[C@H]1CN2CC[C@H]1C[C@H]2[C@H](OC(=O)OCC)c1ccnc2ccc(OC)cc12`, the outcome was inactive.
Take `c1ccc2c(c1)[nH]c1cnccc12`: the result was inactive.
On to `CCCC(=O)OC(C(Cl)(Cl)Cl)P(=O)(OC)OC` (stereo not given), for which the result was inactive.
The same measure, in the same setting: next, `OC(c1ccccc1)(c1ccccc1)C1CCNCC1`: “inactive”; `CC(C)(C)C(=O)CCl`: “inactive”; `CN(C)CCC#N`: “inactive”.
Still for that read-out and setting: next, `O=CC=Cc1ccccc1`: “inactive”.
Regarding `Oc1ccc(C2(c3ccc(O)cc3)CCCCC2)cc1`, the half-maximal activity concentration (AC50) was 82.9 µM (active).
As to `Cc1ccccc1`, the outcome was inactive.
On to `O=C1NCN(c2ccccc2)C12CCN(CCCOc1ccc(F)cc1)CC2`, for which the result was inactive.
In the case of `NC(=O)CN1CC(O)CC1=O` (stereo not given), the outcome was inactive.
As for `O=C(O)c1nn(Cc2ccc(Cl)cc2Cl)c2ccccc12`, the AC50 is 81.2 µM (active) and the result was inactive.
For `CC(=O)O[C@H]1CC[C@@]2(C)C(=CC[C@@H]3[C@@H]2CC[C@]2(C)C(=O)CC[C@@H]32)C1`, the outcome was inactive.
For `CN(C)S(=O)(=O)N(SC(F)(Cl)Cl)c1ccccc1`, the AC50 was 48.6 µM (active).
On to `CCOC(=O)CBr`, for which the result was inactive.
`CC(C)CCCCCCCOP(=O)(Oc1ccccc1)Oc1ccccc1`: the outcome was inactive.
Same read-out and setting: as for `O=NN1CCCCC1`, the entry is “inactive”; as for `C=C1CC[C@@]2(O)[C@H]3Cc4ccc(O)c5c4[C@@]2(CCN3CC2CC2)[C@H]1O5`, “inactive”; as for `O=C=NC1CCCCC1`, “inactive”.
As to `O=C(NC(=O)c1c(F)cccc1F)Nc1ccc(Oc2ccc(C(F)(F)F)cc2Cl)cc1F`, the outcome was inactive.
On to `CCOS(C)(=O)=O`, for which the result was inactive.
For `CCOP(=O)(OCC)SCCSCC` (tested in a mixture with another compound), the result was inactive.
Consider `Cc1ccc2c(C)cccc2c1`, for which the outcome was inactive.
Same read-out and setting: as for `COc1ccc2c(c1OC)C(=O)O[C@@H]2[C@H]1c2cc3c(cc2CCN1C)OCO3`, the entry is “inactive”.
The same measure, in the same setting: next, `C=CCN1CC[C@]23CCCC[C@H]2[C@H]1Cc1ccc(O)cc13`: “inactive”; `CCCN1CCC[C@H](c2cccc(O)c2)C1`: “inactive”; `CC[C@H]1[C@@H]2C[C@H]3[C@@H]4N(C)c5ccccc5[C@]45C[C@@H](C2C5O)N3[C@@H]1O` (stereo not given in full): “inactive”.
As for `C[C@]12CC[C@@H]3c4ccc(OC(=O)N(CCCl)CCCl)cc4CC[C@H]3[C@@H]1CC[C@@H]2OP(=O)(O)O`, the half-maximal activity concentration (AC50) is 8.9 µM (active) and 36.3 µM (active).
